# Results reported in the supplement of paper PMC10037445.
# In all, about 2,900 compounds were measured (“NF-kB SEAP reporter activity, fold change vs agonist alone”: median about 0.99, highest 2% from about 2.6 on). Shown is part of a subset that was picked to be rich in the highest values.
# Key:
# [1] = test system: RAW-Dual; assay: NF-kB SEAP reporter activity, fold change vs agonist alone; cytotoxicity flag (confluency mask): not cytotoxic; higher = enhanced NF-kB activity
# Method in brief: (§1)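 RAW-Dual macrophages were seeded in DMEM at 50,000 cells/well in 384-well plates, given 50 nL of library stock by pin tool, and given a PRR agonist 1 h later. Plates were held at 37 °C, 5% CO2 for 20 hours, after which supernatant was read for IRF by QuantiLuc luminescence and for NF-κB by QuantiBlue absorbance at 620 nm. Reporter activity is expressed as fold change over wells that received agonist alone. A well was called cytotoxic when IncuCyte confluency fell below 70% of agonist controls in both mask sets.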
# [2] = test system: RAW-Dual; assay: NF-kB SEAP reporter activity, fold change vs agonist alone; higher = enhanced NF-kB activity; conditions: library stock concentration (final ~1000-fold dilution): 10 mM
# Method in brief: as §1
# [3] = test system: RAW-Dual; assay: NF-kB SEAP reporter activity, fold change vs agonist alone; cytotoxicity flag (confluency mask): cytotoxic (confluency <70% of control); higher = enhanced NF-kB activity
# Method in brief: as §1
# [4] = agonist: ODN 1826 (TLR9) 0.5 ug/mL
# [5] = agonist: Pam2CSK4 (TLR2/6) 0.1 ug/mL
# [6] = agonist: Pam3CSK4 (TLR2/1) 0.1 ug/mL
# [7] = cytotoxicity flag (confluency mask): not cytotoxic, agonist: Imiquimod (TLR7) […]
# [8] = cytotoxicity flag (confluency mask): not cytotoxic, agonist: MPLA (TLR4) […]
compound,measurement,setting,value
CC1CCN(C(=O)CC#N)CC1N(C)c1ncnc2[nH]ccc12 (stereo not given) (library stock concentration (final ~1000-fold dilution): 10 mM),NF-kB SEAP reporter activity,[1]; agonist: LPS (TLR4) 0.1 ug/mL,0.799
same,NF-kB SEAP reporter activity,[1]; [4],1.27
same,NF-kB SEAP reporter activity,[1]; [5],1.33
same,NF-kB SEAP reporter activity,[1]; [6],1.51
CC(=O)OC1CCC2(C)C(=CCC3C2CCC2(C)C(c4cccnc4)=CCC32)C1 (stereo not given),NF-kB SEAP reporter activity,[2]; [7],1.12
same,NF-kB SEAP reporter activity,[2]; [8],1.05
CC(=O)OC1CCC2(C)C(=CCC3C2CCC2(C)C(c4cccnc4)=CCC32)C1 (stereo not given) (library stock concentration (final ~1000-fold dilution): 10 mM),NF-kB SEAP reporter activity,[1]; agonist: LPS (TLR4) 0.1 ug/mL,0.898
same,NF-kB SEAP reporter activity,[1]; [4],1.06
same,NF-kB SEAP reporter activity,[1]; [5],0.97
same,NF-kB SEAP reporter activity,[1]; [6],1.97
COc1cc2oc(=O)ccc2c(OC)c1CC(O)C(C)(C)O (stereo not given),NF-kB SEAP reporter activity,[2]; [7],0.936
same,NF-kB SEAP reporter activity,[2]; [8],0.984
COc1cc2oc(=O)ccc2c(OC)c1CC(O)C(C)(C)O (stereo not given) (library stock concentration (final ~1000-fold dilution): 10 mM),NF-kB SEAP reporter activity,[1]; agonist: LPS (TLR4) 0.1 ug/mL,1.11
same,NF-kB SEAP reporter activity,[1]; [4],0.972
same,NF-kB SEAP reporter activity,[1]; [5],1.08
same,NF-kB SEAP reporter activity,[1]; [6],1.38
CC(C)(C)c1nc(-c2cccc(NS(=O)(=O)c3c(F)cccc3F)c2F)c(-c2ccnc(N)n2)s1 (library stock concentration (final ~1000-fold dilution): 10 mM),NF-kB SEAP reporter activity,[3]; agonist: LPS (TLR4) 0.1 ug/mL,3.02
same,NF-kB SEAP reporter activity,[3]; [4],3.35
same,NF-kB SEAP reporter activity,[3]; [5],2
same,NF-kB SEAP reporter activity,[3]; [6],1.57
CC(C)(C)c1nc(-c2cccc(NS(=O)(=O)c3c(F)cccc3F)c2F)c(-c2ccnc(N)n2)s1.CS(=O)(=O)O (library stock concentration (final ~1000-fold dilution): 10 mM),NF-kB SEAP reporter activity,[1]; agonist: LPS (TLR4) 0.1 ug/mL,3.17
same,NF-kB SEAP reporter activity,[1]; [4],3.05
same,NF-kB SEAP reporter activity,[1]; [5],2.08
same,NF-kB SEAP reporter activity,[1]; [6],1.78
CC(C)(C)c1nc(-c2cccc(NS(=O)(=O)c3c(F)cccc3F)c2F)c(-c2ccnc(N)n2)s1,NF-kB SEAP reporter activity,"[2]; cytotoxicity flag (confluency mask): cytotoxic (confluency <70% of control), agonist: Imiquimod (TLR7) […]",2.07
same,NF-kB SEAP reporter activity,"[2]; cytotoxicity flag (confluency mask): cytotoxic (confluency <70% of control), agonist: MPLA (TLR4) […]",1.89
CC(C)(C)c1nc(-c2cccc(NS(=O)(=O)c3c(F)cccc3F)c2F)c(-c2ccnc(N)n2)s1.CS(=O)(=O)O,NF-kB SEAP reporter activity,[2]; [8],1.93
CC(C)c1c(-c2ccccc2)[nH]c2c(C#N)cnn2c1=O.Cl,NF-kB SEAP reporter activity,[2]; [7],0.757
same,NF-kB SEAP reporter activity,[2]; [8],0.99
CC(C)c1c(-c2ccccc2)[nH]c2c(C#N)cnn2c1=O.Cl (library stock concentration (final ~1000-fold dilution): 10 mM),NF-kB SEAP reporter activity,[1]; agonist: LPS (TLR4) 0.1 ug/mL,0.8
same,NF-kB SEAP reporter activity,[1]; [4],0.816
same,NF-kB SEAP reporter activity,[1]; [5],0.507
same,NF-kB SEAP reporter activity,[1]; [6],0.52
CN1CCN(C(c2ccccc2)c2ccccc2)CC1.Cl.Cl (library stock concentration (final ~1000-fold dilution): 10 mM),NF-kB SEAP reporter activity,[1]; agonist: LPS (TLR4) 0.1 ug/mL,1.15
same,NF-kB SEAP reporter activity,[1]; [4],0.595
same,NF-kB SEAP reporter activity,[1]; [5],1.04
same,NF-kB SEAP reporter activity,[1]; [6],1.02
CN1CCN(C(c2ccccc2)c2ccccc2)CC1.Cl.Cl,NF-kB SEAP reporter activity,[2]; [7],0.9
same,NF-kB SEAP reporter activity,[2]; [8],0.897
O.S=c1nc[nH]c2nc[nH]c12,NF-kB SEAP reporter activity,[2]; [7],0.752
same,NF-kB SEAP reporter activity,[2]; [8],0.963
O.S=c1nc[nH]c2nc[nH]c12 (library stock concentration (final ~1000-fold dilution): 10 mM),NF-kB SEAP reporter activity,[1]; agonist: LPS (TLR4) 0.1 ug/mL,1.05
same,NF-kB SEAP reporter activity,[1]; [4],0.808
same,NF-kB SEAP reporter activity,[1]; [5],0.594
same,NF-kB SEAP reporter activity,[1]; [6],0.684
COc1ccc(-c2oc3c(CC=C(C)C)c(OC4OC(CO)C(O)C(O)C4O)cc(O)c3c(=O)c2OC2OC(C)C(O)C(O)C2O)cc1 (stereo not given),NF-kB SEAP reporter activity,[2]; [7],0.89
same,NF-kB SEAP reporter activity,[2]; [8],1.13
COc1ccc(-c2oc3c(CC=C(C)C)c(OC4OC(CO)C(O)C(O)C4O)cc(O)c3c(=O)c2OC2OC(C)C(O)C(O)C2O)cc1 (stereo not given) (library stock concentration (final ~1000-fold dilution): 10 mM),NF-kB SEAP reporter activity,[1]; agonist: LPS (TLR4) 0.1 ug/mL,1.57
same,NF-kB SEAP reporter activity,[1]; [4],0.992
same,NF-kB SEAP reporter activity,[1]; [5],1.14
same,NF-kB SEAP reporter activity,[1]; [6],1.28
C=C1CCCC2(C)C=C3OC(=O)C(C)=C3CC12 (stereo not given) (library stock concentration (final ~1000-fold dilution): 10 mM),NF-kB SEAP reporter activity,[1]; agonist: LPS (TLR4) 0.1 ug/mL,1
same,NF-kB SEAP reporter activity,[1]; [4],1.06
same,NF-kB SEAP reporter activity,[1]; [5],1.52
same,NF-kB SEAP reporter activity,[1]; [6],1.49
C=C1CCCC2(C)C=C3OC(=O)C(C)=C3CC12 (stereo not given),NF-kB SEAP reporter activity,[2]; [7],0.726
same,NF-kB SEAP reporter activity,[2]; [8],1.14
O=c1cc(-c2ccc(O)c(O)c2O)oc2ccccc12 (library stock concentration (final ~1000-fold dilution): 10 mM),NF-kB SEAP reporter activity,[1]; agonist: LPS (TLR4) 0.1 ug/mL,1.08
same,NF-kB SEAP reporter activity,[1]; [4],0.88
same,NF-kB SEAP reporter activity,[1]; [5],0.927
same,NF-kB SEAP reporter activity,[1]; [6],0.532
O=c1cc(-c2ccc(O)c(O)c2O)oc2ccccc12,NF-kB SEAP reporter activity,[2]; [7],0.689
same,NF-kB SEAP reporter activity,[2]; [8],1.05
CCOC(=O)C(CCc1ccccc1)NC(C)C(=O)N1C(C(=O)O)CC2CCCCC21 (stereo not given) (library stock concentration (final ~1000-fold dilution): 10 mM),NF-kB SEAP reporter activity,[1]; agonist: LPS (TLR4) 0.1 ug/mL,1.25
same,NF-kB SEAP reporter activity,[1]; [4],1
same,NF-kB SEAP reporter activity,[1]; [5],1.01
same,NF-kB SEAP reporter activity,[1]; [6],0.933
CCOC(=O)C(CCc1ccccc1)NC(C)C(=O)N1C(C(=O)O)CC2CCCCC21 (stereo not given),NF-kB SEAP reporter activity,[2]; [7],0.911
same,NF-kB SEAP reporter activity,[2]; [8],1.04
CCCCCCCCCCCCCCCC(=O)OC1C(SC)OC(C(NC(=O)C2CC(CCC)CN2C)C(C)Cl)C(O)C1O.Cl (stereo not given) (library stock concentration (final ~1000-fold dilution): 10 mM),NF-kB SEAP reporter activity,[1]; agonist: LPS (TLR4) 0.1 ug/mL,0.968
same,NF-kB SEAP reporter activity,[1]; [4],1.08
same,NF-kB SEAP reporter activity,[1]; [5],0.877
same,NF-kB SEAP reporter activity,[1]; [6],0.713
CCCCCCCCCCCCCCCC(=O)OC1C(SC)OC(C(NC(=O)C2CC(CCC)CN2C)C(C)Cl)C(O)C1O.Cl (stereo not given),NF-kB SEAP reporter activity,[2]; [7],1.2
same,NF-kB SEAP reporter activity,[2]; [8],0.983
